The whole screen tested about 5,500 compounds, of which about 2,000 (36%) were called active. Inconclusive results (about 18%) are left out. No stated cut-off is given here; in the data, active means normalized growth mostly below about 0.91 (no sharp cut-off); inconclusive means no clear call, values can overlap the other calls; inactive means mostly above about 0.92. This is one part of the list.
Assay: chemical genetic growth profiling, strain panel (AID 1159580);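 further: tested at 20 µM; growth read once vehicle control cultures reached saturation at 30 °C; 1 = growth at the plate median or of vehicle wells; lower values mean less growth of the strain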
Conditions: growth OD

Measured: normalized growth

CCc1ccc2c(O)c3c(cc2c1C(=O)OC)C(=O)c1c(O)ccc(O)c1C3=O
inactive: S. cerevisiae deletion strains, locus YJR066W, strain TOR1, hits give low values 0.895 | S. cerevisiae deletion strains, locus YJR075W, strain HOC1, hits give low values 0.981 | S. cerevisiae deletion strains, locus YKL068W, hits give low values 0.99 | S. cerevisiae deletion strains, locus YKL085W, strain MDH1 (second series), hits give low values 1.05 | S. cerevisiae deletion strains, locus YKL085W, strain MDH1, hits give low values 1.05 | S. cerevisiae deletion strains, locus YKL160W, strain elf1, hits give low values 0.996 | S. cerevisiae deletion strains, locus YKR001C, strain vps1, hits give low values 0.99 | S. cerevisiae deletion strains, locus YKR026C, strain gcn3, hits give low values 0.979 | S. cerevisiae deletion strains, locus YKR091W, strain srl3, hits give low values 0.995 | S. cerevisiae deletion strains, locus YLL001W, strain dnm1, hits give low values 0.973 | S. cerevisiae deletion strains, locus YLL026W, hits give low values 0.983 | S. cerevisiae deletion strains, locus YLL041C, strain sdh2, hits give low values 0.999 | S. cerevisiae deletion strains, locus YLR027C, strain aat2, hits give low values 0.994 | S. cerevisiae deletion strains, locus YLR039C, strain RIC1, hits give low values 0.961 | S. cerevisiae deletion strains, locus YLR058C, strain SHM2, hits give low values 0.956 | S. cerevisiae deletion strains, locus YLR102C, strain apc9, hits give low values 0.999 | S. cerevisiae deletion strains, locus YLR113W, strain HOG1, hits give low values 0.988 | S. cerevisiae deletion strains, locus YLR221C, strain rsa3, hits give low values 0.969 | S. cerevisiae deletion strains, locus YLR258W, strain gsy2, hits give low values 0.989 | S. cerevisiae deletion strains, locus YLR262C, strain YPT6 (second series), hits give low values 0.956 | S. cerevisiae deletion strains, locus YLR262C, strain YPT6, hits give low values 0.95 | S. cerevisiae deletion strains, locus YLR268W, strain sec22, hits give low values 0.98 | S. cerevisiae deletion strains, locus YLR320W, strain mms22, hits give low values 0.98 | S. cerevisiae deletion strains, locus YLR330W, strain CHS5, hits give low values 1 | S. cerevisiae deletion strains, locus YLR342W, strain FKS1 (second series), hits give low values 0.977 | S. cerevisiae deletion strains, locus YLR342W, strain FKS1, hits give low values 0.968 | S. cerevisiae deletion strains, locus YLR357W, strain rsc2, hits give low values 0.878 | S. cerevisiae deletion strains, locus YLR370C, strain arc18, hits give low values 0.949 | S. cerevisiae deletion strains, locus YLR371W, strain rom2, hits give low values 0.995 | S. cerevisiae deletion strains, locus YLR384C, strain iki3, hits give low values 1 | S. cerevisiae deletion strains, locus YLR418C, strain cdc73, hits give low values 0.932 | S. cerevisiae deletion strains, locus YML016C, strain PPZ1, hits give low values 0.983 | S. cerevisiae deletion strains, locus YML032C, strain rad52, hits give low values 0.932 | S. cerevisiae deletion strains, locus YML120C, strain ndi1, hits give low values 0.999 | S. cerevisiae deletion strains, locus YML124C, strain tub3, hits give low values 0.998 | S. cerevisiae deletion strains, locus YMR078C, strain ctf18, hits give low values 0.997 | S. cerevisiae deletion strains, locus YMR125W, strain sto1, hits give low values 1.01 | S. cerevisiae deletion strains, locus YMR129W, hits give low values 0.966 | S. cerevisiae deletion strains, locus YMR205C, strain PFK2, hits give low values 0.984 | S. cerevisiae deletion strains, locus YMR223W, strain ubp8, hits give low values 0.933 | S. cerevisiae deletion strains, locus YMR231W, strain pep5, hits give low values 0.995 | S. cerevisiae deletion strains, locus YMR307W, strain GAS1, hits give low values 0.998 | S. cerevisiae deletion strains, locus YNL067W, strain RPL9B, hits give low values 0.973 | S. cerevisiae deletion strains, locus YNL071W, strain lat1, hits give low values 1 | S. cerevisiae deletion strains, locus YNL153C, strain GIM3, hits give low values 0.954 | S. cerevisiae deletion strains, locus YNL183C, strain NPR1, hits give low values 0.908 | S. cerevisiae deletion strains, locus YNL209W, strain ssb2, hits give low values 0.981 | S. cerevisiae deletion strains, locus YNL233W, strain BNI4, hits give low values 0.98 | S. cerevisiae deletion strains, locus YNL248C, strain rpa49, hits give low values 0.961 | S. cerevisiae deletion strains, locus YNL250W, strain rad50, hits give low values 0.972 | S. cerevisiae deletion strains, locus YNL271C, strain bni1, hits give low values 0.965 | S. cerevisiae deletion strains, locus YNL298W, strain CLA4, hits give low values 0.985 | S. cerevisiae deletion strains, locus YNL307C, strain MCK1, hits give low values 1 | S. cerevisiae deletion strains, locus YNL322C, strain KRE1 (second series), hits give low values 0.979 | S. cerevisiae deletion strains, locus YNR049C, strain mso1, hits give low values 0.967 | S. cerevisiae deletion strains, locus YNR052C, strain pop2, hits give low values 0.984 | S. cerevisiae deletion strains, locus YOL006C, strain TOP1, hits give low values 1.07 | S. cerevisiae deletion strains, locus YOL012C, strain htz1 0.673 | S. cerevisiae deletion strains, locus YOL147C, strain pex11, hits give low values 1.01 | S. cerevisiae deletion strains, locus YOR001W, strain rrp6, hits give low values 0.973 | S. cerevisiae deletion strains, locus YOR061W, strain CKA2, hits give low values 0.957 | S. cerevisiae deletion strains, locus YOR069W, strain VPS5, hits give low values 0.999 | S. cerevisiae deletion strains, locus YOR070C, strain gyp1, hits give low values 0.988 | S. cerevisiae deletion strains, locus YOR080W, strain dia2, hits give low values 0.991 | S. cerevisiae deletion strains, locus YOR083W, strain WHI5, hits give low values 0.98 | S. cerevisiae deletion strains, locus YOR106W, strain vam3, hits give low values 0.964 | S. cerevisiae deletion strains, locus YOR136W, strain idh2, hits give low values 1.01 | S. cerevisiae deletion strains, locus YOR144C, strain elg1, hits give low values 0.993 | S. cerevisiae deletion strains, locus YOR184W, strain ser1, hits give low values 0.965 | S. cerevisiae deletion strains, locus YOR231W, strain MKK1, hits give low values 0.965 | S. cerevisiae deletion strains, locus YOR265W, strain rbl2, hits give low values 0.987 | S. cerevisiae deletion strains, locus YOR270C, strain vph1, hits give low values 0.827 | S. cerevisiae deletion strains, locus YOR290C, strain snf2, hits give low values 0.929 | S. cerevisiae deletion strains, locus YOR316C, strain cot1, hits give low values 0.992 | S. cerevisiae deletion strains, locus YPL051W, strain arl3, hits give low values 0.953 | S. cerevisiae deletion strains, locus YPL078C, strain atp4, hits give low values 0.977 | S. cerevisiae deletion strains, locus YPL106C, strain sse1, hits give low values 0.974 | S. cerevisiae deletion strains, locus YPL240C, strain hsp82, hits give low values 0.983 | S. cerevisiae deletion strains, locus YPL241C, strain CIN2, hits give low values 0.99 | S. cerevisiae deletion strains, locus YPL256C, strain CLN2, hits give low values 1.03 | S. cerevisiae deletion strains, locus YPR119W, strain clb2, hits give low values 1 | S. cerevisiae deletion strains, locus YPR141C, strain kar3, hits give low values 0.979 | S. cerevisiae deletion strains, locus YPR163C, strain tif3, hits give low values 1.01 | S. cerevisiae deletion strains, locus YPR167C, strain met16, hits give low values 0.965 | S. cerevisiae deletion strains, strain wtn01, hits give low values 1 | S. cerevisiae strains, strain wild type, hits give low values 0.971
active: S. cerevisiae deletion strains, locus YMR058W, strain fet3, hits give low values 0.762

Source: PubChem BioAssay AID1159580 (chemical genetic matrix, 2015)
